Experimental data published in PubChem BioAssay (NCI).
Compounds without any hit were thinned out: in the full panel of roughly 79,000, 15% have a hit. Unmarked numbers belong to inactive results. The source made the active and inactive calls. Rule as the data show it: active = growth inhibition above about 70%; inactive = the rest.

How the values were obtained:
[1] = NCI Yeast Anticancer Drug Screen. Data for the wt1 strain (AID 149);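 also: 0% = growth of vehicle-treated wt1 cultures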; conditions: S. cerevisiae wt1 strain (SPY 50644) growth inhibition, hits give high values
Method in brief: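 Yeast wt1 strain exposed to compounds; growth inhibition measured relative to vehicle-treated controls.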

[2] = NCI Yeast Anticancer Drug Screen. Data for the rad50EPP+ strain (AID 151);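 also: 0% = growth of vehicle-treated control cultures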; conditions: S. cerevisiae rad50 mutant strain, hits give high values
Method in brief: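 Yeast strain carrying rad50 alteration (rad50EPP+) exposed to compounds; growth inhibition measured relative to vehicle-treated controls.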

[3] = NCI Yeast Anticancer Drug Screen. Data for the rad50 strain (AID 155);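 also: 0% = growth of vehicle-only cultures of the same strain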; conditions: S. cerevisiae rad50 strain growth inhibition, hits give high values
Method in brief: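 Yeast carrying a defined DNA repair defect were exposed to test compounds, and growth was compared with vehicle-treated controls to give percent inhibition.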

[4] = NCI Yeast Anticancer Drug Screen. Data for the mec2-1 strain (AID 157); conditions: S. cerevisiae mec2-1 strain, hits give high values
Method in brief: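 mec2-1 yeast strain, carrying an alteration in DNA damage repair or cell cycle control, was exposed to compounds; growth inhibition was measured relative to vehicle-treated controls.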

[5] = NCI Yeast Anticancer Drug Screen. Data for the sgs1 mgt1 strain (AID 161);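 also: 0% = growth of cultures given vehicle only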; conditions: S. cerevisiae sgs1 mgt1 strain, hits give high values
Method in brief: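 This yeast growth screen uses a strain with defined DNA-repair lesions; compound-treated growth is compared with vehicle-treated growth.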

[6] = NCI Yeast Anticancer Drug Screen. Data for the CLN2oe strain (AID 163);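 also: 0% = growth of vehicle-only control cultures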; conditions: S. cerevisiae CLN2oe strain, hits give high values
Method in brief: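 Yeast cells carrying a defined cell-cycle control alteration were exposed to test compounds. Growth inhibition was scored against vehicle-treated control cultures.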

[7] = NCI Yeast Anticancer Drug Screen. Data for the cln2 rad14 strain (AID 165);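 also: 0% = growth equal to vehicle treated cultures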; conditions: S. cerevisiae cln2 rad14 strain, hits give high values
Method in brief: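 Yeast carrying cln2 and rad14 alterations (cell cycle control and DNA damage repair) were exposed to compounds. Growth inhibition was measured against vehicle-treated controls.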

[8] = NCI Yeast Anticancer Drug Screen. Data for the bub3 strain (AID 167); conditions: S. cerevisiae bub3 mutant strain, hits give high values
Method in brief: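 Compounds were applied to a genetically altered yeast strain carrying a cell-cycle control defect. Growth inhibition was scored against vehicle-treated controls.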

[9] = NCI Yeast Anticancer Drug Screen. Data for the wt2 strain (AID 169);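 also: 0% = growth of vehicle-treated yeast cultures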; conditions: S. cerevisiae wt2 strain growth inhibition, hits give high values
Method in brief: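 Yeast cells were exposed to test compounds, and growth inhibition was measured relative to vehicle-treated controls.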

[10] = NCI Yeast Anticancer Drug Screen. Data for the mlh1 strain (AID 171);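 also: 0% = growth of vehicle-treated control cultures of the same strain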; conditions: S. cerevisiae mlh1 strain growth inhibition, hits give high values
Method in brief: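 Yeast carrying a defined genetic alteration in DNA damage repair or cell cycle control were exposed to test compounds. Growth inhibition was measured relative to vehicle-treated controls.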

[11] = NCI Yeast Anticancer Drug Screen. Data for the sgs1 strain (AID 173);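 also: 0% = growth of vehicle-only control cultures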; conditions: S. cerevisiae sgs1 mutant, hits give high values
Method in brief: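 Yeast mutant strains carrying defined defects in DNA damage repair or cell cycle control were exposed to test compounds. Growth inhibition was scored against vehicle-treated controls.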

[12] = NCI Yeast Anticancer Drug Screen. Data for the mlh1 rad18 strain (AID 175); conditions: S. cerevisiae mlh1 rad18 strain growth inhibition, hits give high values
Method in brief: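 Growth inhibition of the yeast strain was measured after compound exposure and expressed relative to vehicle-treated controls. The strain carries defined defects in DNA damage repair.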

[13] = NCI Yeast Anticancer Drug Screen. Data for the rad18 strain (AID 177); conditions: S. cerevisiae rad18 mutant growth inhibition, hits give high values
Method in brief: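 Yeast carrying a defined DNA damage repair alteration were exposed to compounds. Growth inhibition was expressed relative to vehicle-treated controls.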

[14] = NCI Yeast Anticancer Drug Screen. Data for the rad14 strain (AID 159);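 also: 0% = growth of vehicle-treated control cultures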; conditions: S. cerevisiae rad14 strain growth inhibition, hits give high values
Method in brief: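 Yeast cells carrying a defined DNA-repair defect were exposed to compounds, and growth inhibition was calculated relative to vehicle-treated control cultures.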

[15] = at 5.0 µM (retest, dose inferred, filed as 0.5)
[16] = at 50.0 µM (retest, dose inferred, filed as 5.0)

Compound `CN(NC(=O)/C(=C/C=C/c1ccccc1)NC(=O)c1ccccc1)C1=C(Cl)C(=O)[N+](c2ccccc2)=CC1` has a growth inhibition ([1]; at 1.2 µM) of 0%, a growth inhibition ([1]; at 3.7 µM) of 2% and a growth inhibition ([1]; at 11.0 µM) of 15%. The growth inhibition ([1]; at 33.0 µM) was 38%, the growth inhibition ([1]; at 100.0 µM) was 40% and the growth inhibition ([2]; at 1.2 µM) was 1%. For the same compound, the growth inhibition ([2]; at 3.7 µM) was 7%, the growth inhibition ([2]; at 11.0 µM) was 37% and the growth inhibition ([2]; at 33.0 µM) was 69%. The growth inhibition ([2]; at 100.0 µM) was 79% (active), the growth inhibition ([3]; at 1.2 µM) was -4% and the growth inhibition ([3]; at 3.7 µM) was -1%. The growth inhibition [3, 15] was -3%, the growth inhibition ([3]; at 11.0 µM) was 34% and the growth inhibition ([3]; at 33.0 µM) was 63%. For the same compound, the growth inhibition [3, 16] was 30%, the growth inhibition ([3]; at 50.0 µM) was 58.1% and the growth inhibition ([3]; at 100.0 µM) was 67%. It also gave a growth inhibition ([4]; at 1.2 µM) of 0%, a growth inhibition ([4]; at 3.7 µM) of 6% and a growth inhibition [4, 15] of -12%. The growth inhibition ([4]; at 11.0 µM) was 16%, the growth inhibition ([4]; at 33.0 µM) was 37% and the growth inhibition [4, 16] was 2%. It also gave a growth inhibition ([4]; at 50.0 µM) of 35.2%, a growth inhibition ([4]; at 100.0 µM) of 49% and a growth inhibition [5, 15] of -6%. The growth inhibition [5, 16] was 8%, the growth inhibition ([5]; at 50.0 µM) was 79.8% (active) and the growth inhibition ([6]; at 1.2 µM) was -1%. The growth inhibition ([6]; at 3.7 µM) was 5%, the growth inhibition ([6]; at 11.0 µM) was 19% and the growth inhibition ([6]; at 33.0 µM) was 40%. For the same compound, the growth inhibition ([6]; at 100.0 µM) was 44%, the growth inhibition [7, 15] was 30% and the growth inhibition [7, 16] was 35%. For the same compound, the growth inhibition ([7]; at 50.0 µM) was 15.8%, the growth inhibition ([8]; at 1.2 µM) was 1% and the growth inhibition ([8]; at 3.7 µM) was 11%. For the same compound, the growth inhibition [8, 15] was -5%, the growth inhibition ([8]; at 11.0 µM) was 33% and the growth inhibition ([8]; at 33.0 µM) was 53%. The growth inhibition [8, 16] was 72% (active), the growth inhibition ([8]; at 50.0 µM) was 70.4% (active) and the growth inhibition ([8]; at 100.0 µM) was 49%. It also gave a growth inhibition ([9]; at 1.2 µM) of -3%, a growth inhibition ([9]; at 3.7 µM) of 0% and a growth inhibition ([9]; at 11.0 µM) of 19%. It also gave a growth inhibition ([9]; at 33.0 µM) of 42%, a growth inhibition ([9]; at 100.0 µM) of 43% and a growth inhibition ([10]; at 1.2 µM) of 2%. It also gave a growth inhibition ([10]; at 3.7 µM) of 8%, a growth inhibition ([10]; at 11.0 µM) of 37% and a growth inhibition ([10]; at 33.0 µM) of 61%. The growth inhibition ([10]; at 100.0 µM) was 63%, the growth inhibition ([11]; at 1.2 µM) was 1% and the growth inhibition ([11]; at 3.7 µM) was 5%. The growth inhibition ([11]; at 11.0 µM) was 27%, the growth inhibition ([11]; at 33.0 µM) was 70% (active) and the growth inhibition ([11]; at 100.0 µM) was 69%. For the same compound, the growth inhibition [12, 15] was -2%, the growth inhibition [12, 16] was 18% and the growth inhibition ([12]; at 50.0 µM) was 84.4% (active). The growth inhibition ([13]; at 1.2 µM) was 1%, the growth inhibition ([13]; at 3.7 µM) was 26% and the growth inhibition ([13]; at 11.0 µM) was 77% (active). The growth inhibition ([13]; at 33.0 µM) was 90% (active) and the growth inhibition ([13]; at 100.0 µM) was 87% (active).
For `c1ccc(C2=NNC3c4ccccc4-c4ccccc4N3C2)cc1` (stereo unspecified), the growth inhibition ([1]; at 1.2 µM) was -4%, the growth inhibition ([1]; at 3.7 µM) was -5% and the growth inhibition ([1]; at 11.0 µM) was -3%. It also gave a growth inhibition ([1]; at 33.0 µM) of 0%, a growth inhibition ([1]; at 100.0 µM) of 10% and a growth inhibition ([2]; at 1.2 µM) of -2%. It also gave a growth inhibition ([2]; at 3.7 µM) of 1%, a growth inhibition ([2]; at 11.0 µM) of 5% and a growth inhibition ([2]; at 33.0 µM) of 27%. The growth inhibition ([2]; at 100.0 µM) was 35%, the growth inhibition ([3]; at 1.2 µM) was 0% and the growth inhibition ([3]; at 3.7 µM) was 9%. It also gave a growth inhibition [3, 15] of 16%, a growth inhibition ([3]; at 11.0 µM) of 11% and a growth inhibition ([3]; at 33.0 µM) of 33%. The growth inhibition [3, 16] was 67%, the growth inhibition ([3]; at 50.0 µM) was 84.9% (active) and the growth inhibition ([3]; at 100.0 µM) was 92% (active). The growth inhibition ([4]; at 1.2 µM) was 1%, the growth inhibition ([4]; at 3.7 µM) was 2% and the growth inhibition [4, 15] was 6%. The growth inhibition ([4]; at 11.0 µM) was 3%, the growth inhibition ([4]; at 33.0 µM) was 5% and the growth inhibition [4, 16] was 7%. The growth inhibition ([4]; at 50.0 µM) was 12.4%, the growth inhibition ([4]; at 100.0 µM) was 43% and the growth inhibition ([14]; at 1.2 µM) was -5%. The growth inhibition ([14]; at 3.7 µM) was -11%, the growth inhibition ([14]; at 11.0 µM) was 0% and the growth inhibition ([14]; at 33.0 µM) was 8%. The growth inhibition ([14]; at 100.0 µM) was 26%, the growth inhibition [5, 15] was 6% and the growth inhibition [5, 16] was 35%. For the same compound, the growth inhibition ([5]; at 50.0 µM) was 1.35%, the growth inhibition ([6]; at 1.2 µM) was 0% and the growth inhibition ([6]; at 3.7 µM) was -5%. For the same compound, the growth inhibition ([6]; at 11.0 µM) was -3%, the growth inhibition ([6]; at 33.0 µM) was 1% and the growth inhibition ([6]; at 100.0 µM) was 8%. The growth inhibition [7, 15] was -122%, the growth inhibition [7, 16] was 38% and the growth inhibition ([7]; at 50.0 µM) was 19.5%. For the same compound, the growth inhibition ([8]; at 1.2 µM) was 2%, the growth inhibition ([8]; at 3.7 µM) was -14% and the growth inhibition [8, 15] was 1%. For the same compound, the growth inhibition ([8]; at 11.0 µM) was 5%, the growth inhibition ([8]; at 33.0 µM) was 11% and the growth inhibition [8, 16] was 55%. The growth inhibition ([8]; at 50.0 µM) was 41%, the growth inhibition ([8]; at 100.0 µM) was 42% and the growth inhibition ([9]; at 1.2 µM) was -6%. It also gave a growth inhibition ([9]; at 3.7 µM) of -5%, a growth inhibition ([9]; at 11.0 µM) of -6% and a growth inhibition ([9]; at 33.0 µM) of 1%. The growth inhibition ([9]; at 100.0 µM) was 68%, the growth inhibition ([10]; at 1.2 µM) was -1% and the growth inhibition ([10]; at 3.7 µM) was 9%. For the same compound, the growth inhibition ([10]; at 11.0 µM) was 2%, the growth inhibition ([10]; at 33.0 µM) was 19% and the growth inhibition ([10]; at 100.0 µM) was 58%. For the same compound, the growth inhibition ([11]; at 1.2 µM) was -3%, the growth inhibition ([11]; at 3.7 µM) was -4% and the growth inhibition ([11]; at 11.0 µM) was -5%. For the same compound, the growth inhibition ([11]; at 33.0 µM) was 2%, the growth inhibition ([11]; at 100.0 µM) was 16% and the growth inhibition [12, 15] was 11%. For the same compound, the growth inhibition [12, 16] was 50%, the growth inhibition ([12]; at 50.0 µM) was 34% and the growth inhibition ([13]; at 1.2 µM) was 0%. For the same compound, the growth inhibition ([13]; at 3.7 µM) was 0%, the growth inhibition ([13]; at 11.0 µM) was -2% and the growth inhibition ([13]; at 33.0 µM) was 7%. The growth inhibition ([13]; at 100.0 µM) was 55%.
